In PubChem BioAssay (NCI):
Compounds without any hit were thinned out: in the full panel of roughly 83,000, 20% have a hit.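 Compound tested at a single concentration for 48 hours in 96-well plates; a percent growth value below 10 was scored as active.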 A number with no mark means an inactive call. Calls of active or inactive are those of the source.

Columns and labels:
Assay in all cases: NCI-60 one-dose screen, 48 h (100 = growth as untreated, 0 = no growth, -100 = all killed)
Conditions in all cases: 10 µM unless noted
NCI-H23 lung = test system: NCI-H23 lung
NCI-H226 lung = test system: NCI-H226 lung
NCI-H322M lung = test system: NCI-H322M lung
HOP-62 NSCLC = test system: HOP-62 NSCLC
NCI-H460 lung = test system: NCI-H460 lung
HOP-92 NSCLC = test system: HOP-92 NSCLC
NCI-H522 lung = test system: NCI-H522 lung
A549/ATCC NSCLC = test system: A549/ATCC NSCLC
786-0 renal = test system: 786-0 renal
COLO 205 colon = test system: COLO 205 colon

Row | SMILES | growth (NCI-H23 lung) | growth (NCI-H226 lung) | growth (NCI-H322M lung) | growth (HOP-62 NSCLC) | growth (NCI-H460 lung) | growth (HOP-92 NSCLC) | growth (NCI-H522 lung) | growth (A549/ATCC NSCLC) | growth (786-0 renal) | growth (COLO 205 colon)
1 | O=C(O)c1cn(C2CC2)c2cc(N3CCN(Cc4nnc(Nc5ccccc5)o4)CC3)c(F)cc2c1=O | 105% | 108% | 93.5% | 99.8% | 104% | 104% | 92.7% | 98.3% | 94.9% | 104%
2 | CC(C)C1=C[C@@]23CC[C@H]4[C@](C)(COCCC#N)CCC[C@]4(C)[C@H]2C[C@@H]1[C@@H]1[C@H]3[C@@H](OCCC#N)CC[C@@H]1OCCC#N | 35.7% | 39.8% | 86.1% | 65% | 30.3% | 53% | 25% | 27.6% | 54.3% | 17.4%
3 | COc1cc(C2=N/C(=C\c3cc4ccccc4nc3Oc3ccccc3)C(=O)N2C(=N)N)cc(OC)c1OC | 71% | 18.7% | 55.4% | -0.576% (active) | 52.1% | 27.9% | 60.3% | 77.1% | 28.6% | 90.4%
4 | O=C(CN1N=C(c2ccc(F)cc2)CCC1=O)Nc1nc2ccccc2s1 | -26.2% (active) | 41.7% | 95.1% | -23.7% (active) | 51.3% | -77.1% (active) | -73.5% (active) | -48.8% (active) | -90.2% (active) | 87.2%
5 | Cc1cc2ccccc2c[n+]1CC(=O)c1ccc(-c2ccccc2)cc1 | 48.6% | 60.8% | 78.3% | 67.1% | 45.9% | 27.8% | 26.8% | 53.3% | 65.9% | 32.5%
6 | CN(C)CCCn1c2c(c3cc(-c4ccco4)ccc3c1=O)C(=O)c1ccccc1-2 | 71.8% | 77.2% | 81.3% | 59.2% | 46.3% | 71.6% | 59.9% | 67.7% | 69.2% | 52.9%
7 | C=C1C(=O)O[C@H]2[C@H]1CC/C(COC(=O)CCCCCCCC(=O)OC/C1=C/CC[C@@]3(C)O[C@H]3[C@H]3OC(=O)C(=C)[C@@H]3CC1)=C\CC[C@@]1(C)O[C@@H]21 | 2.7% (active) | 47% | 84.7% | 79.2% | 61.4% | 17.9% | -71.1% (active) | 82.6% | 4.86% (active) | -61.6% (active)
8 | N#Cc1ccc(N2Cc3cc(Cl)ccc3OC3=C2C(=O)N(Cc2ccc(F)cc2)C3=O)cc1 | 3.56% (active) | 92.6% | 96.3% | 52% | 23.6% | -64.1% (active) | -63.2% (active) | 68.5% | -90.5% (active) | -73.5% (active)
9 | Cc1ccn2c3c(c(C(=O)O)c2c1)C(=O)c1ccccc1C3=O | 2.03% (active) | 114% | 6.55% (active) | 45.5% | -22.4% (active) | 96.8% | 82.5% | -39.6% (active) | 84.2% | 42.1%
10 | C=CCn1c(SCC(=O)Nc2ccc(C(=O)/C=C/c3cc(OC)c(OC)c(OC)c3)cc2)nnc1-c1ccccc1 | 93% | 88.5% | 104% | 117% | 89.8% | 150% | 82.8% | 85.1% | 93.1% | 101%
11 | COc1ccccc1-c1ccc2nc(NC(=O)Nc3cc(C(F)(F)F)cc(C(F)(F)F)c3)sc2c1 | 6.38% (active) | 16.9% | 15.3% | -1.58% (active) | -4.9% (active) | -8.46% (active) | -2.89% (active) | 12.7% | 8.85% (active) | -84.8% (active)
12 | C=C1C(=O)O[C@H]2[C@H]1CCC(/C=N/c1ncc(Br)cc1N)=C\CC[C@@]1(C)O[C@@H]21 | 49.2% | 51.9% | 85.3% | 67.3% | 58.3% | -15.2% (active) | -51.7% (active) | 57.4% | -13.9% (active) | -60% (active)
13 | COc1cc(NC(=O)c2cc(O)c(C/C=C(\C)CCC=C(C)C)c(O)c2)cc2c1O[C@]1(C)CC[C@@H](O)C(C)(C)[C@H]1C2 | 25.1% | 38% | 41.5% | 12.1% | 11.4% | -9.24% (active) | 12.8% | 14.5% | -19% (active) | -22.3% (active)
14 | COC(=O)/C=C1\SC(=Nc2cccc(Cl)c2)N(CCc2c[nH]c3ccccc23)C1=O | 69.9% | 101% | 62% | 41.5% | 51.3% | 82.4% | 24.2% | 48% | 60.6% | 12.1%
15 | Cc1c(Cl)cccc1NC(=O)c1sc2nc3c(cc2c1N)CCCCC3 | 48% | 71.6% | 49.8% | 43.2% | 16.4% | 37.8% | 10% | 34.5% | 32.1% | 9.8% (active)
16 | COc1cc(NC(=O)COc2cc(C)nc3ccc(OC)cc23)cc(OC)c1 | 86.9% | 87.1% | 94% | 91.3% | 95% | 94.1% | 75% | 87% | 97.1% | 69.4%
17 | O=C(Nc1ccc2ncnc(Nc3cccc(C(F)(F)F)c3)c2c1)c1cccs1 | 30.2% | 67.6% | 40.7% | 58.4% | 22.5% | 67.6% | 33.8% | 32.4% | 57% | 24.1%
18 | C=C(C)[C@@H]1CC[C@]2(C(=O)n3ccnc3)CC[C@]3(C)[C@H](CC[C@@H]4[C@@]5(C)CCCNC(C)(C)[C@@H]5CC[C@]43C)[C@@H]12 | 38.8% | 64.5% | 66.9% | 66.3% | -71.8% (active) | 51.5% | 50.7% | 23% | 29.9% | -69.8% (active)
19 | O=C(C[n+]1cccc2cc(Cl)ccc21)c1ccc2c(c1)CCCC2 | 8.05% (active) | 39% | 61.6% | 36.2% | 19.8% | 4.68% (active) | -3.94% (active) | 34.5% | 80.4% | 2.8% (active)
20 | CCCCc1ccc(N=Nc2ccc(OCC[N+](C)(C)C)cc2)cc1 | 49.2% | 51.9% | 73.8% | 20% | 32.7% | 25.8% | 34.4% | 33.2% | 71.4% | -5.3% (active)
21 | COc1cc(C2=NN(C(C)=O)C(c3cccc(Nc4ccnc5cc(C(F)(F)F)ccc45)c3)C2)cc(OC)c1OC (stereo not given) | 62.8% | 66.5% | 68.3% | 63.9% | 57.6% | 25.3% | 55.7% | 53.1% | 58.8% | 50.3%
22 | CC(=O)c1ccc(NC(=O)CSc2nnc(-c3cc(-c4ccc(Cl)cc4)nc4ccccc34)o2)cc1 | 61% | 96.4% | 97.8% | 80.6% | 46% | 94.2% | 60.9% | 76.7% | 63.5% | 96.6%
23 | O=C(CCc1nnco1)c1nc2ccc([N+](=O)[O-])cc2[nH]1 | 86.3% | 99.4% | 99.1% | 113% | 108% | 119% | 101% | 100% | 111% | 121%
24 | O=C(CCc1nnc2sc(OCc3ccccc3)nn12)c1nc2ccc([N+](=O)[O-])cc2[nH]1 | 84.6% | 94.8% | 93.3% | 102% | 105% | 106% | 79.2% | 94.3% | 108% | 99.5%
25 | C=C(C)[C@@H]1CC[C@]2(C(N)=O)CC[C@]3(C)[C@H](CC[C@@H]4[C@@]5(C)CCCNC(C)(C)[C@@H]5CC[C@]43C)[C@@H]12 | 76.4% | 86.3% | 101% | 91.4% | 64% | 65.4% | 84.4% | 65% | 87.2% | 69.3%
